Source: PubChem BioAssay (Tox21)
Results filed as inconclusive are left out. More than one record can exist for a structure, and the calls need not agree. The source made the active and inactive calls. Calls come from the whole dose curve.

biological target: Acetylcholinesterase (Homo sapiens) (UniProt P22303); assay: Acetylcholinesterase (AChE) small molecule antagonists: colormetric cell-based qHTS assay (AID 1347395); conditions: SH-SY5Y cells AChE activity, colorimetric (Ellman); series mostly up to 115 µM; activity, negative = inhibition: at the top concentration; note: nearly all actives have a fitted effect of over 30% in size
Outline: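 Neuroblastoma line SH-SY5Y supplied the enzyme; cells were preincubated with compound for 30 min at 37 C and 5% CO2. Acetylthiocholine with DTNB was then added for 90 min at 37 C, and thiocholine was measured by colour.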
% is set by controls: 0 for no effect and ±100 for the full control effect; potency is the fitted concentration of half-maximal effect.

Sequence of Acetylcholinesterase (Homo sapiens) (P22303 whole entry, looked up): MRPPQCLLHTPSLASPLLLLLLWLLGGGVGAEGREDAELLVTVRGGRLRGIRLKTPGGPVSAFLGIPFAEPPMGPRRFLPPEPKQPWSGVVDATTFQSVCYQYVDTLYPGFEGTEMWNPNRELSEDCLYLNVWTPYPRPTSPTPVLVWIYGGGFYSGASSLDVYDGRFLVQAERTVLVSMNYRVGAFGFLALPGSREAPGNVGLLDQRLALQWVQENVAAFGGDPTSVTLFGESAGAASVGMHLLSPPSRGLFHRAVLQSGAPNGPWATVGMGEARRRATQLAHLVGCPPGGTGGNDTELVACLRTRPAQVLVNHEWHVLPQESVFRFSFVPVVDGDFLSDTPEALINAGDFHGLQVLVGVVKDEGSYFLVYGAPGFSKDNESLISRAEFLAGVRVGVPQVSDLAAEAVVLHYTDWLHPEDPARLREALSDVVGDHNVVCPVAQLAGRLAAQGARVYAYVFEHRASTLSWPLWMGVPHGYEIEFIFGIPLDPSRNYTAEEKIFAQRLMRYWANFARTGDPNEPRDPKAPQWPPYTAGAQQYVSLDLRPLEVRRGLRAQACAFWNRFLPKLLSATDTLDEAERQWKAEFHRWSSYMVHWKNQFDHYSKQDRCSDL

Row | SMILES | activity, negative = inhibition | Potency
1 | COS(=O)(=O)C(F)(F)F | 0.0896% (inactive) | 
2 | CCCOCC(C)O (stereo not given) |  | inactive
3 | CC(C)=NNC(N)=S | 1.13% (inactive) | 
4 | CCO[Si](CCCN=C=O)(OCC)OCC | 1.16% (inactive) | 
5 | CCC/C=C(\C=O)CC | 8.91% (inactive) | 
6 | CC(C)OP(=O)(CP(=O)(OC(C)C)OC(C)C)OC(C)C |  | inactive
7 | COC(=O)/C=C/c1ccccc1 |  | inactive
8 | COc1cccc2c1C(=O)c1c(O)c3c(c(O)c1C2=O)C[C@@](O)(C(=O)CO)C[C@@H]3O[C@H]1C[C@H](N)[C@H](O)[C@H](C)O1 |  | 8.71 µM (active)
9 | Nc1cc(Cl)c(N)c(Cl)c1 |  | 79 µM (active) and inactive
10 | CCCCCCCCCCCCc1ccc(O)cc1 | -0.547% (inactive) | 
11 | C=CCCC=C | 0.0969% (inactive) | 
12 | CCn1nc(C)c2c1C(=O)NCC(c1ccc(O)cc1)=N2 | -0.651% (inactive) | 
13 | CC[C@H]1OC(=O)[C@H](C)[C@@H](O[C@H]2C[C@@](C)(OC)[C@@H](O)[C@H](C)O2)[C@H](C)[C@@H](O[C@@H]2O[C@H](C)C[C@H](N(C)C)[C@H]2O)[C@](C)(O)C[C@@H](C)/C(=N\OCOCCOC)[C@H](C)[C@@H](O)[C@]1(C)O | 0.105% [at 52.9 µM] (inactive) | 
14 | CC(C)COC(=O)c1ccccc1O | 0.477% (inactive) | 
15 | CCCCCCc1ccc(O)cc1O |  | inactive
16 | CC(=O)N(CC(O)CO)c1c(I)c(C(=O)NCCO)c(I)c(C(=O)NCC(O)CO)c1I (stereo not given) | 2.11% [at 52.9 µM] (inactive) | 
17 | Oc1ccc2c(c1)OC[C@@H](N1CCC(O)(c3ccc(F)cc3)CC1)[C@H]2O | 0.429% [at 52.9 µM] (inactive) | 
18 | O=C(O)Cc1cn(-c2ccccc2)nc1-c1ccc(Cl)cc1 | 0.793% [at 52.9 µM] (inactive) | 
19 | c1ccc(SCCSc2ccccc2)cc1 | 2.09% (inactive) | 
20 | FC(F)(F)c1ccccc1Cl | 1.16% (inactive) | 

Row | SMILES | activity, negative = inhibition | Potency
21 | CCCCCCOC(=O)CCCCCCCC(=O)OCCCCCC | -2.85% (inactive) | 
22 | Nc1nc(N)c2nc(-c3ccccc3)c(N)nc2n1 |  | inactive
23 | C=C(C)C(=O)OCCO | 5.54% (inactive) | 
24 | O=[N+]([O-])c1cccc(Cl)c1 |  | inactive
25 | C/C=C/C(=O)O |  | inactive
26 | CCCCCCCCS(=O)(=O)Cl | 1.36% (inactive) | 
27 | CC(=O)c1c(C)c([N+](=O)[O-])c(C(C)(C)C)c([N+](=O)[O-])c1C |  | 79.6 µM (active)
28 | COC(=O)CC(C)CCC=C(C)C (stereo not given) | 0.202% (inactive) | 
29 | CC(C)c1ccc2c(C(C)C)cc(C(C)C)c(S(=O)(=O)O)c2c1 | 1.68% (inactive) | 
30 | O=C(O)CCNC(=O)c1ccc(N=Nc2ccc(O)c(C(=O)O)c2)cc1 | 0.981% [at 52.9 µM] (inactive) | 
31 | O=CC1CC=CCC1 (stereo not given) | -2.05% (inactive) | 
32 | CN(CCOc1ccc(CC2SC(=O)NC2=O)cc1)c1ccccn1 (stereo not given) |  | inactive
33 | C=CC(=O)OCC(C)OCC(C)OCC(C)OC(=O)C=C (stereo not given) | -0.822% (inactive) | 
34 | O=[N+]([O-])c1ccccc1C(F)(F)F |  | inactive
35 | Cc1cc(CCCOc2c(C)cc(-c3noc(C(F)(F)F)n3)cc2C)on1 | -4.37% [at 52.9 µM] (inactive) | 
36 | c1ccc(CC2=NCCN2)cc1 | 2.69% [at 52.9 µM] (inactive) | 
37 | Nc1ncnc(Nc2ccccc2)n1 | 2.32% [at 52.9 µM] (inactive) | 
38 | CC(COC(=O)c1ccccc1)OC(=O)c1ccccc1 (stereo not given) | -1.16% (inactive) | 
39 | CC(C)NCC(O)c1cc(O)cc(O)c1 (stereo not given) | -1.77% [at 52.9 µM] (inactive) | 
40 | CNc1c2c(nn1C)CCCC2 | 0.969% [at 52.9 µM] (inactive) | 
